# Compound activity (PubChem BioAssay)
# Compounds with a hit are over-represented: about 3.4% of the library has one in this group of screens.
# PP5 inh: PP5 (human) phosphatase inhibition; inhibition, % at 6.7 µM; actives 0.18% (n = 320,000); AID 1987; purified PP5c, OMFP substrate fluorescence;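 active means inhibition above the campaign's mean inhibition across all tested compounds plus 3 SD, cut at about 9.5% in these data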;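 further: 0% = DMSO only and 100% = 100 µM cantharidin control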
# PAFAH1B2 FP inh: inhibitors of human PAFAH1B2; P68402; inhibition, % at 3.39 µM; actives 1.2% (n = 340,000); recombinant PAFAH1B2, FP-rhodamine activity probe, fluorescence polarization; AID 492953;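 active means inhibition above the mean of all tested compounds plus 3 SD, cut at about 24% in these data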;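 further: 0% = enzyme with DMSO and 100% = wells lacking PAFAH1B2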
# Target sequence (P68402 whole entry, looked up): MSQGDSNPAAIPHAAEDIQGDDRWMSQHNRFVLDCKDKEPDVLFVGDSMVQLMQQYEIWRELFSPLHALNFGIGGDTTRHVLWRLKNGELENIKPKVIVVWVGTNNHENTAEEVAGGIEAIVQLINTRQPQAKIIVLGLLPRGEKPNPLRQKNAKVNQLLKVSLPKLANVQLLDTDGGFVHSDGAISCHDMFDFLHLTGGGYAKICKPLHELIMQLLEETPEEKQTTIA
# PAFAH1B3 FP inh: PAFAH1B3 (human) inhibition; Q15102; recombinant PAFAH1B3, FP-rhodamine probe, fluorescence polarization; inhibition, % at 3.39 µM; actives 0.28% (n = 340,000); AID 492972;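 active means inhibition above the screen-wide average of all tested compounds plus 3 SD, cut at about 25% in these data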;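 further: 0% = enzyme with DMSO only and 100% = wells lacking PAFAH1B3 protein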
# PP1 counter: blocks human PP1-alpha phosphatase, a PP5 counter-screen | P62136 | purified PP1alpha, OMFP fluorescence | inhibition, % at 6.7 µM | actives 0.9% (n = 320,000) | AID 2235;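 active means inhibition above the mean inhibition of all tested compounds plus 3 SD, computed separately for each screening campaign, cut at about 15% in these data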
# PAFAH2 inh: inhibitors of human PAFAH2; Q99487; recombinant PAFAH2, FP-rhodamine activity probe, fluorescence polarization; inhibition, % at 3.39 µM; actives 0.99% (n = 340,000); AID 492956;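 active means inhibition above the mean over all tested compounds plus 3 SD, cut at about 30% in these data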;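 further: inhibitors block probe labeling of enzyme so polarization drops; 0% = enzyme with DMSO and 100% = wells lacking PAFAH2 protein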
# pPAFAH inh: pPAFAH (human) enzyme inhibition | inhibition, % at 3.39 µM | actives 1.5% (n = 330,000) | Q13093 | recombinant pPAFAH, FP-rhodamine probe fluorescence polarization | AID 463082;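 active means inhibition above the mean inhibition across the screen plus 3 SD, cut at about 25% in these data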;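 further: inhibitors block binding of the rhodamine activity-based probe so polarization drops; 0% = enzyme with DMSO and 100% = wells lacking pPAFAH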
# Target sequence (Q13093 whole entry, looked up): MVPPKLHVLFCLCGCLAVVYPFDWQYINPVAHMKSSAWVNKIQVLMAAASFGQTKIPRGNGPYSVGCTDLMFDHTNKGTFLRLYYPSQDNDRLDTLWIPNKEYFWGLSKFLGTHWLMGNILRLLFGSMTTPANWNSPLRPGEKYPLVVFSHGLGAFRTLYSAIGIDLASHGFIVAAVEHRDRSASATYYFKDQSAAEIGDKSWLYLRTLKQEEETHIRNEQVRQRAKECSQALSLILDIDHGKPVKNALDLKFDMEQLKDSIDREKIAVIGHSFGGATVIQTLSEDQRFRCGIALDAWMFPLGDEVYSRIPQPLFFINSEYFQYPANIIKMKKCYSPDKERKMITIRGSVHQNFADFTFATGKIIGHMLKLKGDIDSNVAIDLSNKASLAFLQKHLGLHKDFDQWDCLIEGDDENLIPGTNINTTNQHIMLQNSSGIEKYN
# PAFAH2 confirm: confirmation of human PAFAH2 inhibitors. shares compounds with PAFAH2 inh. recombinant PAFAH2, FP-rhodamine activity probe, fluorescence polarization. inhibition, % at 3.39 µM. actives 65% (n = 2,300). AID 493030;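 active means mean inhibition over three repeats above a set limit taken from the earlier primary screen, cut at about 30% in these data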;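 further: inhibitor blocks binding of rhodamine activity probe so polarization falls; 0% = enzyme with DMSO and 100% = wells lacking PAFAH2 protein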
# * marks the source's active call; other numbers are inactive results; · = no result shown.
SMILES,PP5 inh,PAFAH1B2 FP inh,PAFAH1B3 FP inh,PP1 counter,PAFAH2 inh,pPAFAH inh,PAFAH2 confirm
CCC(CCC(=O)Nc1cccc([N+](=O)[O-])c1)C(=O)O (stereo not drawn),0.1,2.1,3.2,-3.8,2.4,1.5,·
C=CCNC(=O)c1onc(CSc2ccccc2C)c1C(=O)O,0.5,1.7,2.3,-0.1,35.8*,2.3,25.7
Cc1ccc(C(=O)OCC(=O)NCC(F)(F)F)cc1C,0.9,6.6,-4.2,1.1,53.4*,6.0,49.5*
CCOC(=O)C(N)CSC1CC(=O)N(CCc2ccccc2)C1=O (stereo not drawn),4.2,-0.2,8.1,-5.2,-2.5,-6.2,·
O=C(COC(=O)c1ccccc1F)Nc1ccc2c(c1)OCCO2,·,4.1,7.8,·,70.2*,·,52.0*
O=[N+]([O-])c1ccc(O)c(C=NNc2ccc(S(=O)(=O)O)cc2)c1,·,6.0,9.4,·,5.6,·,·
CC(C)(C)c1ccc(C(=O)NNc2cc(N3CCCCC3)nc(N3CCCCC3)n2)cc1,4.7,1.8,7.2,3.5,-1.1,7.9,·
CC1CCN(S(=O)(=O)c2cn(CC(=O)Nc3ccc(OC(F)(F)F)cc3)cn2)CC1,4.3,1.1,4.5,-0.2,4.2,-3.0,·
COc1ccc(NC(=O)COC(=O)c2ccccc2SCC(=O)N2CCCC2)cc1,0.0,0.2,0.8,-1.9,61.5*,5.6,62.4*
CNS(=O)(=O)c1cccc(C(=O)OCC(=O)NC2CCCC2)c1,-0.9,-2.6,8.1,-1.4,46.3*,5.6,27.6
O=C(COC(=O)CCC(NC(=O)OCc1ccccc1)C(=O)OCC(=O)Nc1ccccc1)Nc1ccccc1 (stereo not drawn),4.7,5.5,-7.6,3.6,69.7*,2.8,83.5*
Cc1ccc(S(=O)(=O)Nc2c(O)c3ccccc3oc2=O)cc1C,0.3,11.4,4.5,-1.6,43.1*,3.1,25.1
C/C=C/C(=O)OCC(=O)Nc1cc(-c2cc(C)c(C)cc2C)nn1-c1ccccc1,2.8,-0.6,-4.3,2.7,40.8*,-5.4,30.2*
Cc1nn(C)cc1/C=N/NC(=O)Cn1cncn1,1.4,·,·,-5.4,·,-1.6,·
O=C(COc1cccc(C(F)(F)F)c1)Nc1ccccc1N1CCCCC1,-4.9,1.8,7.6,-5.5,-4.7,3.7,·
COc1cccc(NC(=O)Nc2nc(SC)ns2)c1,2.1,1.3,-6.3,2.1,3.2,3.8,·
O=C(NCc1cc([N+](=O)[O-])ccc1O)c1cccnc1Sc1ccccc1Cl,2.0,0.2,4.2,2.3,39.1*,2.9,32.0*
CS(=O)(=O)c1ccccc1C(=O)Nc1cc(Cl)ccc1-n1cncn1,0.1,-3.1,1.2,-4.1,5.7,-1.8,·
Cc1ccc(S(=O)(=O)N2CCOCC2)cc1NC(=O)COC(=O)c1ccc2c(c1)OCO2,-1.6,-0.5,-4.1,4.6,63.6*,0.8,51.6*
CCCCNC(=O)c1onc(CSc2ccccc2CC)c1C(=O)O,0.5,23.9,8.8,0.1,57.7*,11.6,44.0*
COc1ccc(CNC(=O)CCn2c(=O)oc3ccccc32)cc1,-0.1,11.4,15.1,2.9,2.4,4.0,·
CCCN=C(C)c1c(-c2ccccc2)[nH]n(-c2nc3ccccc3s2)c1=O,1.5,-1.1,-0.1,1.5,-4.1,5.7,·
CCOc1ccccc1C(=O)N(C)Cc1cc2ccccc2[nH]c1=O,-0.7,-1.1,14.9,-4.5,-5.6,0.4,·
COc1cccc(N2CCN(C(=O)c3ccc4nc(N5CCCCC5)sc4c3)CC2)c1,1.9,0.4,2.8,-2.0,3.1,0.3,·
CCOC(=O)Nc1nc(-c2ccccc2)c(C(=O)c2ccccc2)s1,5.2,10.6,9.5,-0.1,41.0*,4.0,41.9*
SMILES,PP5 inh,PAFAH1B2 FP inh,PAFAH1B3 FP inh,PP1 counter,PAFAH2 inh,pPAFAH inh,PAFAH2 confirm
O=S(=O)(Nc1nc2ccccc2nc1NCc1ccco1)c1ccc(Cl)cc1,0.8,12.2,8.9,3.2,10.1,20.3,·
C/C(=N\OC(=O)c1ccc(C)cc1)c1sc(C)nc1C,-1.3,1.9,0.1,-2.8,54.8*,24.4,43.1*
CC(OC(=O)c1cccnc1SCc1cc(=O)n2ccccc2n1)c1ccccn1 (stereo not drawn),2.4,-0.3,-6.3,0.7,-2.2,0.9,·
COc1ccc(C2C(C(=O)c3ccc(C)o3)=C(O)C(=O)N2Cc2cccnc2)cc1 (stereo not drawn),1.3,5.8,-2.4,-0.8,3.6,-1.3,·
Cc1ccc(NC(=O)COC(=O)/C=C/c2c(C)nn(-c3ccc(F)cc3)c2Cl)cc1F,1.3,1.2,2.4,1.7,72.3*,3.2,57.3*
C/C(CC(=O)Nc1ccc(N(C)C)cc1)=N\NC(=O)Cc1csc(N)n1,-0.4,3.4,3.1,-4.1,49.1*,8.8,6.7
Cc1cccc(C(=O)OCC(=O)Nc2ccc3c(c2)OCCO3)c1O,1.9,2.8,-2.2,-2.6,4.3,-0.2,·
Cn1cnnc1SCC(=O)NC1CCCN(Cc2ccccc2F)C1 (stereo not drawn),0.3,4.4,10.2,-3.0,7.1,1.2,·
O=C(COC(=O)c1ccc(F)cc1)NCc1ccc(F)cc1,0.4,-0.8,-4.2,-4.3,31.2*,5.2,17.6
O=C(OCC1COc2ccccc2O1)c1ccccc1F (stereo not drawn),0.1,-1.0,3.5,-2.6,38.6*,11.8,23.8
CCOC(=O)c1c(C)[nH]c(C(=O)OCC(=O)Nc2ccccc2)c1C,-0.7,4.4,-0.5,6.5,34.5*,2.8,33.5*
CCOc1ccccc1C(=O)OCC(=O)Nc1cc(S(=O)(=O)N2CCOCC2)ccc1C,-1.7,2.4,-1.3,-3.3,31.7*,-0.4,25.1
Cc1ccc(C(=O)O/N=C/c2ccc3c(c2)OCO3)cc1,1.3,-2.1,-1.4,1.1,47.6*,12.1,51.0*
O=C(COC(=O)CC(NC(=O)c1ccccc1Cl)c1ccccc1)Nc1cccc(F)c1 (stereo not drawn),3.4,5.3,-9.9,1.1,81.7*,8.2,76.5*
CC(=O)C1=C(O)C(=O)N(Cc2cccnc2)C1c1ccc(Cl)cc1 (stereo not drawn),-1.5,11.8,8.5,-0.9,-0.7,5.3,·
CC(NC(=O)COC(=O)c1ccccc1SCC(=O)N1CCCC1)c1ccccc1 (stereo not drawn),-1.2,2.3,0.9,-3.9,50.7*,6.0,42.1*
CCS(=O)(=O)N1Cc2ccccc2CC1C(=O)Nc1nnc(SCc2c(Cl)cccc2Cl)s1 (stereo not drawn),0.5,5.7,-8.9,17.4*,51.6*,1.8,35.3*
Cc1ccc(NC(=O)Cc2nc(COC(=O)Cc3cccc(C(F)(F)F)c3)cs2)cc1,·,10.3,-2.1,·,47.2*,·,1.2
COc1ccc(C(=O)OCC(=O)Nc2ccc3c(c2)OCCO3)c(OC)c1,1.9,4.2,2.8,-1.1,55.1*,0.6,50.3*
